What follows are molecules tested on MUSK. Conditions: concentration: 1 μM, replicates: in singlicate; n = 1.
For `O=C(O)C(F)(F)F.O=c1[nH]ccc2nc(N[C@@H]3CCNC3)nc(Nc3cc(Cl)cc(Cl)c3)c12` [GSK2188764], the “%Inh” value was 3%. `Cl.O=C(Nc1ccc(Oc2ccc3[nH]c(NC(=O)c4ccco4)nc3c2)cc1)Nc1cc(C(F)(F)F)ccc1F` [GW683134] was tested, and the “%Inh” value was 98.6%. For `Cc1cccc(Nc2nc(NCCN)ncc2C(N)=O)c1` [GSK1292139], the “%Inh” value was 6%. With `CC(C)NCC(Cc1ccccc1)NC(=O)c1cc(Br)c(-c2ccnc3[nH]ccc23)s1.Cl.Cl` (stereo not shown) [GSK1383281] the “%Inh” value was 0%. With `Nc1cccc(-c2ccc3c(N)n[nH]c3c2)c1` [GSK2193613] the “%Inh” value was 20%. With `COc1cc(Nc2nccc(N3CCC(NS(=O)(=O)c4ccc(NC(C)=O)cc4)CC3)n2)cc(OC)c1OC` [GSK1379825] the “%Inh” value was 14%. `Cc1nn2c(=O)cc(N3CCO[C@H](C)C3)nc2n1Cc1cccc(Cl)c1Cl` [GSK2373693] was tested, and the “%Inh” value was 14%. For `CN1CCN(Cc2ccc(NC(=O)Nc3ccc(N(C)c4ccnc(Nc5ccc(CS(C)(=O)=O)cc5)n4)cc3)cc2)CC1.Cl` [GW827654], the “%Inh” value was 98.8%. For `COC(=O)Nc1nc2ccc(Oc3ccc(CC(=O)Nc4cc(C(F)(F)F)ccc4F)cc3)cc2[nH]1` [GW680903], the “%Inh” value was 95.5%. For `COc1ccc(C2=C(Nc3cccc(O)c3)C(=O)NC2=O)cc1` [SB-390766], the “%Inh” value was 3%. In the case of `CN(C)c1ncnc2nc[nH]c12` [SKF-31736], the “%Inh” value is reported as 14%. For `Cc1cc(-c2ccnc(Nc3cccc(C#N)c3)n2)cc(C)c1O` [GSK1440913], the “%Inh” value was 25%.

These molecules were tested on MYLK2. Conditions: concentration: 1 μM, replicates: in singlicate; n = 1.
`N#CC1(c2cccc(C(=O)Nc3cccc(Oc4ccc5nc(NC(=O)C6CC6)sc5n4)c3)c2)CC1` was tested, and the “%Inh” value was 0%. With `O=C(Nc1n[nH]c2nc(-c3ccccc3)ccc12)C1CC1` [SB-708999] the “%Inh” value was 86%. With `CC(C)c1nc(-c2cccc(NS(=O)(=O)c3c(F)cccc3F)c2)c(-c2ccnc(Nc3ccc(N4CCOCC4)nc3)n2)s1.Cl` [GSK1723980] the “%Inh” value was 0%. With `Cl.Cl.NCC(NC(=O)c1cc(-c2cccnc2)c(-c2ccnc3[nH]ccc23)s1)c1ccccc1` (stereo not shown) [GSK1323434] the “%Inh” value was 15%. For `COC(=O)Nc1nc2cc(Oc3ccc(NC(=O)Nc4cccc(SC)c4)cc3)ccc2[nH]1.Cl` [GW697999], the “%Inh” value was 2%. With `O=C(Nc1n[nH]c2nc(-c3ccccc3O)ccc12)C1CC1` [SB-711880] the “%Inh” value was 85%. `O=C(Nc1n[nH]c2cc(-c3cccs3)ccc12)C1CC1` [SB-731284] was tested, and the “%Inh” value was 87%. In the case of `O=C(Nc1c(F)cccc1F)c1cc(C(=O)c2ccccc2F)c[nH]1` [GSK1326180], the “%Inh” value is reported as 4%. `Cc1ccc(Nc2ccnc(Nc3ccc(C)c(F)c3)n2)cc1O.Cl` [GW582868] was tested, and the “%Inh” value was 0%. In the case of `COc1cccc(-c2nc(-c3ccccc3)[nH]c2-c2ccncc2)c1` [SB-610250], the “%Inh” value is reported as 8%. In the case of `CCn1cnc2c(NCc3ccccc3)ncnc21` [SKF-96418], the “%Inh” value is reported as 0%. With `Cl.Cl.NC(CNC(=O)c1cc(Br)c(-c2ccnc3[nH]ccc23)s1)c1ccccc1` (stereo not shown) [GSK1322949] the “%Inh” value was 27%. For `CN(c1ccc(F)c(NC(=O)c2cccc(OC(C)(C)C#N)c2Cl)c1)c1ccc2nc(NC(=O)C3CC3)sc2n1`, the “%Inh” value was 0%. `Fc1cc(Cl)ccc1Nc1ccnc2cc(-c3ccc(CN4CCOCC4)o3)ccc12` [GW560109] was tested, and the “%Inh” value was 8%. For `COc1cc(Nc2ccnc3cc(-c4ccncc4)ccc23)cc(OC)c1OC.Cl` [GW494610], the “%Inh” value was 13%. For `Cc1ccc(O)cc1Nc1ccnc2cc(-c3ccc(CN4CCCCC4)o3)ccc12` [GW557777], the “%Inh” value was 0%. `Nc1ncc(-c2ccc3nccc(-c4ccncc4)c3c2)cc1S(=O)(=O)N1CCCCC1` [GSK1693850] was tested, and the “%Inh” value was 0%. With `COc1ccc(C)c(Nc2ccnc(Nc3ccc(-c4cnc[nH]4)cc3)n2)c1.Cl` [GW784041] the “%Inh” value was 7%. In the case of `Fc1cc(Cl)ccc1Nc1ccnc2cc(-c3ccc(CN4CCSCC4)o3)ccc12` [GW560106], the “%Inh” value is reported as 13%. In the case of `Cc1ccc(NC(=O)c2ccnc(N3CCCCC3)c2)cc1-c1ccc(C(=O)NCC2CC2)cc1` [GW775610], the “%Inh” value is reported as 15%. With `CCOc1nccc(-c2c(-c3ccc(F)cc3)ncn2C2CCNCC2)n1` [SB-249175] the “%Inh” value was 0%. `O=C(O)C(F)(F)F.O=c1[nH]ccc2nc(N[C@@H]3CCNC3)nc(Nc3ccc4c(c3)S(=O)(=O)CC4)c12` [GSK2181306] was tested, and the “%Inh” value was 78%. With `c1ccc(Oc2ccc(Nc3ccnc4cc(-c5ccc(CN6CCCCC6)o5)ccc34)cc2)nc1` [GW567143] the “%Inh” value was 0%. In the case of `Cc1ccc(C)c(NC(=O)Nc2ccc(C)c(-c3ccc(C(=O)Nc4ccncc4)cc3)c2)c1` [GSK1398473], the “%Inh” value is reported as 0%. With `Cn1cc(-c2cnc(N)c3c(-c4ccc5c(c4)CCN5C(=O)Cc4ccccc4)csc23)cn1` [GSK2593074] the “%Inh” value was 55%. `O=C(O)C(F)(F)F.O=c1[nH]ccc2nc(N[C@@H]3CCNC3)nc(Nc3cc(Cl)cc(Cl)c3)c12` [GSK2188764] was tested, and the “%Inh” value was 50%. In the case of `Cl.O=C(Nc1ccc(Oc2ccc3[nH]c(NC(=O)c4ccco4)nc3c2)cc1)Nc1cc(C(F)(F)F)ccc1F` [GW683134], the “%Inh” value is reported as 75%. For `Cc1cccc(Nc2nc(NCCN)ncc2C(N)=O)c1` [GSK1292139], the “%Inh” value was 5%. For `CC(C)NCC(Cc1ccccc1)NC(=O)c1cc(Br)c(-c2ccnc3[nH]ccc23)s1.Cl.Cl` (stereo not shown) [GSK1383281], the “%Inh” value was 1%. `Nc1cccc(-c2ccc3c(N)n[nH]c3c2)c1` [GSK2193613] was tested, and the “%Inh” value was 92.3%. For `COc1cc(Nc2nccc(N3CCC(NS(=O)(=O)c4ccc(NC(C)=O)cc4)CC3)n2)cc(OC)c1OC` [GSK1379825], the “%Inh” value was 61%. For `Cc1nn2c(=O)cc(N3CCO[C@H](C)C3)nc2n1Cc1cccc(Cl)c1Cl` [GSK2373693], the “%Inh” value was 6%. `CN1CCN(Cc2ccc(NC(=O)Nc3ccc(N(C)c4ccnc(Nc5ccc(CS(C)(=O)=O)cc5)n4)cc3)cc2)CC1.Cl` [GW827654] was tested, and the “%Inh” value was 61%. With `COC(=O)Nc1nc2ccc(Oc3ccc(CC(=O)Nc4cc(C(F)(F)F)ccc4F)cc3)cc2[nH]1` [GW680903] the “%Inh” value was 0%. In the case of `COc1ccc(C2=C(Nc3cccc(O)c3)C(=O)NC2=O)cc1` [SB-390766], the “%Inh” value is reported as 12%. For `CN(C)c1ncnc2nc[nH]c12` [SKF-31736], the “%Inh” value was 0%. With `Cc1cc(-c2ccnc(Nc3cccc(C#N)c3)n2)cc(C)c1O` [GSK1440913] the “%Inh” value was 76%.
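Further: KINOMEscan kinase panel screen.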
